aSyn UTR act: Activators working through SNCA 5'UTR binding (MLPCN); activity score, % (tested at 7.5 µM), hits read low; 300,000 tested, 7.1% active; alpha-synuclein 5'UTR reporter, activators screen; in the data active = activity score below about -60%
The depositor's hits bear a star. The list is a sample of the results.

SMILES | aSyn UTR act
Cn1c(-c2ccccc2)cnc1SCC(=O)N1CCCCC1 | 83
C/C(=N\Nc1nc2c(s1)CCCC2)c1ccc(Cl)cc1 | -100*
C=CCOc1ccc(/C=C2\SC(N3CCCCC3)=NC2=O)cc1 | -66*
Cc1ccc(C(=O)O/N=C(\N)c2cccc([N+](=O)[O-])c2)cc1 | -218*
O=C(Nc1ccc2nn(-c3ccc(F)cc3)nc2c1)c1cccnc1 | -94*
O=[N+]([O-])c1cccc(-c2cn3ccccc3n2)c1 | -93*
Cc1ccc(C(=O)Nc2cc3c(cc2Cl)OCCCO3)cc1 | -145*
CCOC(=O)c1c(C)[nH]c(C(=O)CSc2ccc(Cl)cc2)c1C | -130*
Cc1cc(C(=O)CS(=O)(=O)c2ccccc2)cc(C)c1O | -85*
Cc1ccn2cc(C(=O)Nc3nnc(C)s3)nc2c1 | -111*
CCOc1ccc(NC(=S)NNC(=O)c2cc(Br)ccc2Cl)cc1 | -109*
COc1ccccc1-c1nnc2sc(-c3cc4ccccc4o3)nn12 | 76
C/C(=N\Nc1nc(C(C)(C)C)cs1)c1ccccc1 | -160*
O=c1c2[nH]c3ccccc3c2nc2n1CCCS2 | -75*
COc1ccc(Cc2nc(-c3ccccc3)no2)cc1 | -176*
Cn1c2ccccc2c2ncn(CCC3=CCCCC3)c(=O)c21 | -158*
CCN=C1NN=C(c2ccc(C)cc2)CS1 | -128*
CC1CCC(NC(=O)Nc2cccs2)CC1 (stereo not given) | -107*
Cc1cccc2cc(C#N)c(SCC#N)nc12 | 85
O=c1c2ccccc2oc2cc(-c3ccc4[nH]ccc4c3)ccc12 | -97*
CC1(C)CC(=O)C/C(=N/Nc2nc3ccccc3s2)C1 | -67*
COc1ccc2nc(NC(=O)CN3CCOCC3)sc2c1 | -63*
CCCc1cc2c(cc1NC(=O)c1ccc(C(C)(C)C)cc1)OCO2 | -74*
COc1cccc(Nc2nc(CC(C)=O)ns2)c1 | -86*
Cc1ccc(NC(=O)C(=O)NCC2CCCO2)cc1C (stereo not given) | -96*
SMILES | aSyn UTR act
CCCNC(=O)c1ccc(-c2nc3ccccc3s2)s1 | 79
Oc1ccc2c(c1)oc1cc(O)ccc12 | -178*
Cc1ccc(/C=C/C(=O)Nc2cc(C)on2)cc1 | -227*
CCN(CC)c1ccc(NC(=S)Nc2ccc(F)cc2)cc1 | -91*
Fc1ccc(/C=N/Nc2cc(N3CCOCC3)ncn2)cc1 | -88*
CCOC(=O)c1ccc(-c2c(-c3cc(OC)c(OC)c(OC)c3)noc2C)cc1F | 58
C=CCNC(=S)NC(=O)c1ccc(C)c(Br)c1 | -106*
COc1ccc(CCNc2ncnc3sc(C)cc23)cc1OC | 77
CC(=O)Nc1cc2nn(-c3ccccc3)nc2cc1Cl | -123*
O=C(COc1ccc([N+](=O)[O-])cc1)NNC(=O)c1cccs1 | -78*
Nc1ccc(C#Cc2ccc3oc4ccccc4c(=O)c3c2)cc1 | -66*
O=C(N/N=C/c1c(O)ccc2ccccc12)c1cccc(C(F)(F)F)c1 | 111
COc1cc(C(c2c(C)[nH][nH]c2=O)c2c(C)[nH][nH]c2=O)ccc1OCc1ccc([N+](=O)[O-])cc1 | -146*
O=[N+]([O-])c1ccccc1-c1cc(-c2ccccc2O)n[nH]1 | -256*
CS(=O)(=O)Nc1cccc(-c2cnc3ccccc3n2)c1 | -153*
COC(=O)c1c(C)[nH]c(O)c1C=Nc1ccc(C(C)C)cc1 | -71*
Cc1nc(NC(=O)c2ccccc2)nc2cc3c(cc12)OCO3 | -127*
O=C(Nc1ccc2ccccc2c1)c1cccc([N+](=O)[O-])c1 | -113*
O=[N+]([O-])/C(C(Cl)=C(Cl)Cl)=C(\Sc1ccccc1)N1CCCCC1 | -116*
O=C(/C=C/Nc1ccc(F)cc1Br)c1ccccc1 | 70
Nc1ccc(N=Nc2ccccc2O)c(N)c1 | -136*
O=C(NC(=S)Nc1ccccn1)c1ccc([N+](=O)[O-])cc1 | -119*
COc1ccc(CCNC(=O)c2ccc3nc(N4CCCCC4)sc3c2)cc1OC | -131*
CC(=O)Nc1nc(CCC(C)C)cc2c1c(=O)oc1ccccc12 | 61
O=C1c2cccc3c(N4CCCCC4)ccc(c23)C(=O)N1c1ccc(O)cc1 | -72*
SMILES | aSyn UTR act
Cc1ccc2nc(-c3ccc(N4C(=N)SC5CS(=O)(=O)CC54)cc3)sc2c1 (stereo not given) | -101*
CC(C)(C)c1cc(NCCCn2ccnc2)n2ncc(-c3ccccc3)c2n1 | -149*
O=C(Cc1ccc(Cl)cc1)c1ccc(O)cc1 | -151*
N=c1oc2cc(O)ccc2cc1C(=O)Nc1ccc(F)cc1 | -148*
COc1ccc(CCNC(=O)c2ccc3c(c2)OCCO3)cc1 | -135*
CCOc1ccc(S(=O)(=O)Nc2cc(OC)ccc2OC)cc1 | 81
CNS(=O)(=O)c1ccc(NC(=S)Nc2ccc3c(c2)OCO3)cc1 | -129*
CCCCSc1nc(C)cc(SCC(=O)N/N=C/c2cccc(OC)c2O)n1 | 81
Cc1cc(C(=O)NNC(=S)NC2CCCCC2)cs1 | -77*
O=C(Nc1ccc(NC(=O)C2CC2)nc1)c1ccco1 | -121*
O=C(O)c1ccc(/C=C/c2ccc3cccc(O)c3n2)cc1 | -188*
Fc1cccc(/C=N/Nc2ccc(Cl)nn2)c1 | -116*
CN(CC(=O)Nc1ccc2c(c1)OCO2)S(=O)(=O)c1cccs1 | -76*
CN(c1nc(-c2ccc(Br)cc2)cs1)C1CCS(=O)(=O)C1 (stereo not given) | -112*
O=C(NC(=S)Nc1ccc(N2CCOCC2)cc1)c1cccs1 | -126*
COCCn1c(C)cc(C(=O)COC(=O)c2n[nH]c3ccccc23)c1C | 81
CCCNC(=O)c1noc2c1CCc1cc(OC)ccc1-2 | -71*
CCOC(=O)c1cnc(Nc2nc3ccccc3o2)nc1CSc1ncccn1 | -100*
CCOC(=O)c1c(C)[nH]c(C(=O)OCC(=O)c2ccccc2)c1C | -99*
CCOc1ccc(C(=O)Nc2ccc(N3CCN(C)CC3)cc2)cc1Br | -75*
CCc1nc(SCc2ccc(Br)cc2)n[nH]1 | -88*
CCN(CC)C(=O)Cn1cc(C(=O)C(=O)Nc2ccc3c(c2)OCCO3)c2ccccc21 | -91*
CNC(=O)C1CCN(S(=O)(=O)c2c(C)noc2/C=C/c2ccccc2F)CC1 | -69*
CCCCOc1ncnc2c1[nH]c1ccc(C)cc12 | -93*
O=C(Nc1nc(-c2cccs2)cs1)C1=COCCO1 | -173*
SMILES | aSyn UTR act
COc1cc(/C=N/NC(=O)c2cccc([N+](=O)[O-])c2)ccc1OCc1ccccc1 | -135*
COc1ccc2cc(-c3ccccc3)c(=O)oc2c1 | -72*
Nc1ccccc1-c1nnc(-c2ccc(-c3ccccc3)cc2)o1 | -192*
NNC(=O)c1cc2cc3ccccc3nc2s1 | -94*
O=[N+]([O-])c1ccc(Sc2cccc[n+]2[O-])c2nonc12 | 85
CC1CCC(C(C)C)C(OC(=O)Cn2c(-c3ccc(Cl)cc3)[n+](C)c3ccccc32)C1 (stereo not given) | 61
C#CC[N+](C)(C)CCCCCCCCCCCC | 77
Cc1cccc(NC(=O)c2cc(=O)c3ccccc3o2)n1 | -132*
Cc1ccc(NC(=O)c2cncc(Br)c2)cc1S(=O)(=O)N(C)C | -127*
N/C(COc1ncn(-c2ccccc2)n1)=N\S(=O)(=O)c1ccccc1 | 18

Bioassay records from PubChem BioAssay.
